# Measurements taken from PubChem BioAssay AID651965 (National Center for Advancing Translational Sciences (NCATS), 2013).
# Out of some 340,000 compounds screened, about 6,400 (1.9%) were called active. Roughly 4% stayed inconclusive and do not appear here. What follows is part of a selection rich in actives, with near analogues and random picks from the rest. Values without a mark were called inactive. Calls follow the shape of the dose curve; as a rule, active = well fitted falling curve with a large enough effect; inconclusive = small, poorly fitted or top-dose-only effect; inactive = no such curve, though single readings can be large or run the other way.
# Biological target: ATP-dependent Clp protease proteolytic subunit (Bacillus subtilis (strain 168)) (UniProt P80244)
# Assay: qHTS Assay for Activators of ClpP; also: the source files actives as falling curves though it sought activators and does not explain the sign; nearly all actives have a fitted effect of over 65% in size
# Settings: purified B. subtilis ClpP, FRET peptide cleavage, 20 min; series mostly up to 57.5 µM; activity change, negative = active: at the top concentration
# Description: The Clp protease proteolytic subunit (ClpP) is the core unit of the Clp complex belonging to the peptidase family S14 that hydrolyzes protein into small peptides in the presence of ATP and magnesium. It is ubiquitously expressed and is the major protease in bacteria. […] Unlike common antibiotics that simply interfere with the essential enzyme activity, ADEP binding activates the ClpP core in the absence of the regulatory Clp-ATPases leading to uncontrolled proteolysis and eventually cell death. Activators binding to the docking site on ClpP can also block formation of the ClpXP and ClpA/C-P holoenzyme complexes interfering with the normal biological functions of ClpP and thus have the potential to become new anti-microbials.
# To identify activators of ClpP, a FRET based quenching reversal assay was developed using a purified B. subtilis ClpP and a decapeptide substrate (FRET-FV). The FRET-FV is tagged with a fluorescent molecule amino benzoic acid (donor) at the N-terminus and a nitrotyrosine quencher (acceptor) at the C-terminus. FRET-FV cleaves upon activation of ClpP with ADEP treatement and reverses the quenching effect of the nitrotyrosine causing an increase in fluorescence emission signal at 430nm. This assay was used to screen the Molecular Libraries Small Molecule Repository (MLSMR).
# NIH Molecular Libraries Probe Production Centers Network [MLPCN]
# NIH Chemical Genomics Center [NCGC]
# Assay Submitter (PI): Michael Maurizi, National Cancer Institute
# Two and a half microL/well of purified enzyme solution (final concentrations 10 microg/mL B. subtilis ClpP in 100 mM Tris/HCl pH8, 100 mM KCl, 0.05% low protease BSA, 2.5% glycerol, 0.01% Tween-20 buffer) was dispensed into 1536-well assay plates (Greiner, black solid, medium-binding plates) with Aurora Discovery BioRAPTR Flying Reagent Dispenser (FRD, Beckton-Dickenson). Compound solution (23 nL) was transferred to the assay plate using Kalypsys pin tool equipped with a 1536-pin tool. […] FRET signals at time 0 and after 20 min room temperature incubation were obtained using the PerkinElmer Envision plate reader with 320nm excitation and 430nm emission filters. Delta FRET value (Time 20 - Time 0) was calculated and normalized to the delta FRET value of positive control ADEP (5.8 microM final concentration) and negative control DMSO and no enzyme wells.
# Potency is read from the fitted curve at half-maximal effect.
# Sequence of ATP-dependent Clp protease proteolytic subunit (Bacillus subtilis (strain 168)) (P80244 whole entry, looked up): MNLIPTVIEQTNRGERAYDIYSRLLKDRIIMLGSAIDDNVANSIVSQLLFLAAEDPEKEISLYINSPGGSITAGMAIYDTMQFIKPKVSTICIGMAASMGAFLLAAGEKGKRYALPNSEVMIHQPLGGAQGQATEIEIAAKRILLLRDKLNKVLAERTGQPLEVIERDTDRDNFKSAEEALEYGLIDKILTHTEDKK
SMILES,"activity change, negative = active [%]",Potency
CCc1nc2c(OCCOc3ccc(F)cc3)cccn2c1N(C)C(=O)c1ccccc1F,0.272,–
COc1ccc(CC(=O)Nc2ccc(-c3nnc(-c4ccccc4)o3)cc2)cc1,–,7.08 µM (active)
C=CCOc1ccc(/C=C/C(=O)OCC(=O)NCC2CCCO2)cc1 (configuration not stated),3.23,–
O=C1COc2ccc(-c3csc(-c4ccc(Cl)cc4)n3)cc2N1,3.36,–
CC(CCCc1ccccc1)NC(=O)c1nn(-c2ccc(Cl)cc2)nc1CO (configuration not stated),–,31.6 µM (active)
CSc1ccc(CN2CCC2(C)C(=O)Nc2ccc(C)c(O)c2)cc1 (configuration not stated),0.771,–
O=C(Nc1cccc(C(=O)O)c1)/C(=C\c1ccccc1)NC(=O)c1ccc(Br)o1,-1.89,–
N#CCCN(C(=O)COC(=O)c1ccc(S(=O)(=O)N2CCCCCC2)cc1)c1ccccc1,1.35,–
Cc1ccc(C)c(C(O)c2ncc(-c3cccc4ccccc34)[nH]2)c1 (configuration not stated),4.92,–
O=C1NC[C@H](CCCCN2C[C@H](Cc3ccc(O)cc3)N(CC3CCCCC3)C(=O)C2=O)N(CCc2ccccc2)C1=O,1.1,–
COc1cc(/C=N/NC(=O)CNC(=O)c2ccncc2)ccc1OC(C)=O,-0.766,–
OC(c1ccccc1)(c1ccccc1)C1CCN(CCCOc2ccccc2)CC1,-0.0496,–
O=C(C=CC(=O)Nc1ccc(F)cc1F)Nc1ccc(F)cc1F,0.87,–
COc1ccc(OCC(=O)Nc2nnc(-c3ccco3)s2)cc1,0.126,–
CCCc1c(-c2ccccc2F)ncn1Cc1ccccc1OC,-0.97,–
COc1cc(CNc2ncnc3c2ncn3[C@H]2CN(Cc3cccs3)C[C@@H](CO)O2)cc(OC)c1OC,-1.33,–
C#CCN(C[C@@H]1[C@@H](OC(=O)NC2CC2)[C@@H](OC(=O)NC2CC2)Cn2c(=O)ccc(=O)n21)S(=O)(=O)c1ccc(C)cc1,-0.219,–
CC1(C(=O)NCc2ccc3c(c2)OCO3)CCN1CCc1ccccc1 (configuration not stated),-0.799,–
CCOC(=O)NN1C(=O)c2ccccc2NC1c1cccc(O)c1 (configuration not stated),–,31.6 µM (active)
CCc1nc2ccc(C(=O)NCc3ccc(OC)cc3)cn2c1N(CC)Cc1cccc(Br)c1,-26.8,–
COCCN(CCOC)c1nc(N)c2c(N)nc3c(c2c1C#N)CC(=O)N3Cc1ccc(Cl)cc1,–,3.16 µM (active)
COc1cccc(OCc2cc(/C=N/NC(=O)c3nc(Cl)c(Cl)c(N)c3Cl)ccc2OC)c1,-23.6,–
Cc1ccc(N2CC(C(=O)Nc3ccc(N(C)C)cc3)CC2=O)cc1Cl (configuration not stated),1.18,–
COc1ccccc1N1CCN(CCCCOc2ccc(F)cc2)CC1,0.387,–

SMILES,"activity change, negative = active [%]",Potency
COc1ccc(N2CCN(C(=O)CSc3nnc4ncccn34)CC2)cc1,-0.882,–
COc1cccc2c(=O)n(CC(=O)N3CCCCCC3)ccc12,4.01,–
CC(C)(C)NC(=O)C(c1ccco1)N(Cc1ccc2c(c1)OCO2)C(=O)Cn1nnc2ccccc21 (configuration not stated),-0.906,–
O=C(OCc1cn([C@H]2C[C@H](c3ccccc3)N(C(=O)c3cccs3)C[C@@H]2O)nn1)c1ccccc1,0.361,–
CCCc1nc2ccccc2c(=O)n1NC(=O)c1c(O)c2ccccc2[nH]c1=O,-15.9,–
C[N+]1(CC(=O)c2cccs2)CCOCC1,1.49,–
COc1cncc(-c2cnc3sc(NCCc4ccccn4)nn23)c1,-1.28,–
CCOC(=O)c1c(C)c(C(=O)NCCc2ccc(S(N)(=O)=O)cc2)c(C)n1CC,-24.6,–
CCCOc1ccc(F)cc1-c1cc(C(=O)Nc2ccc(F)cc2)[nH]n1,-0.0166,–
O=C(COc1ccccc1[N+](=O)[O-])N/N=C/c1ccc[nH]1,–,31.6 µM (active)
CCOC(=O)c1ccc(-n2c(CCC(=O)O)ccc2-c2ccccc2)cc1,-2.4,–
COc1ccc(Cn2ccnc2SCC(=O)NCc2ccco2)cc1,-2.28,–
CS(=O)(=O)c1ccc(Cl)c(NC(=O)COC(=O)c2ncc(Cl)c(Cl)c2Cl)c1,–,14.1 µM (active)
CCc1ccccc1NC(=O)CN1CCN(C(=O)c2cc(C3CC3)nn2-c2ccccc2)CC1,2.06,–
O=C(CSc1n[nH]c(-c2ccccc2)n1)N1CCCCC1,1.34,–
FC(F)(F)c1cccc(-c2cc3ccccc3nc2N2CCCC2)c1,–,31.6 µM (active)
NC(c1csc(NC(=O)Nc2ccccc2Oc2ccccc2)n1)c1ccccc1Cl (configuration not stated),-6.76,–
Cc1cc2[nH]ncc2cc1NC(=S)NC(=O)c1ccccc1,8.42,–
CSc1ccccc1-c1nnc(-c2ccc(Cl)cc2)o1,–,31.6 µM (active)
COc1cccc(C(=O)c2cc3ccc(O)cc3oc2=O)c1,-2.45,–
CC(C)CN1CCC1(C)C(=O)Nc1ccc(OC(F)F)cc1 (configuration not stated),-0.236,–
Cc1ccc(OCC(=O)Nn2cnc3ccccc32)cc1,1.25,–
CN(C)c1ccc(CSc2ccccc2)cc1,–,12.6 µM (active)
